Results taken from PubChem BioAssay.
The source made the active and inactive calls. How the calls were made is not given here.

The molecules below were run against Pantothenate synthetase (Mycobacterium tuberculosis (strain ATCC 25618 / H37Rv)) (UniProt P9WIL5) (assay: Coupled enzyme confirmation of inhibitors against recombinant Mtb PanC (AID 375;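 further: 0% = full reaction with vehicle and 100% = no enzyme background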)). Conditions: coupled enzyme assay; at 10 µM, active compounds read high.
Chain of Pantothenate synthetase (Mycobacterium tuberculosis (strain ATCC 25618 / H37Rv)) (P9WIL5 whole entry, looked up): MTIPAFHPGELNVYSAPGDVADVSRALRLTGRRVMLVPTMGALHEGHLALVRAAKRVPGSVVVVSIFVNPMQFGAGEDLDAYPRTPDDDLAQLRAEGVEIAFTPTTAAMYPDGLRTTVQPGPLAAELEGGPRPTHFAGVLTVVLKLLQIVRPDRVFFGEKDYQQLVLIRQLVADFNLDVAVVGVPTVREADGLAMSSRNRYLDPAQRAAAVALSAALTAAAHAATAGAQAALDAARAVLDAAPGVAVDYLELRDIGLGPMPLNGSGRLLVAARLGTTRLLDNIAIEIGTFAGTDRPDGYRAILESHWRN
With `O=C(COC(=O)CCOc1ccccc1)Nc1ccc(Cl)cn1` the inhibition was 0% (inactive).
With `COc1cc(/C=N/n2cnnc2)ccc1OCC(=O)N1CCOCC1` the inhibition was 0% (inactive).
For `COc1cc(OC)cc(-c2nc(N)n[nH]2)c1`, the inhibition was 0% (inactive).
In the case of `Cc1cccn2c(=O)c3cc(C(=O)NC4CCCC4)c(=N)n(C4CCCC4)c3nc12`, the inhibition is reported as 0% (inactive).
In the case of `COc1cc2c(cc1OC)-c1cc(OCc3cccnc3)nc(=O)n1CC2`, the inhibition is reported as 12% (inactive).
With `CCn1c(SCC(=O)c2ccc(OC)cc2)nnc1C(C)NC(=O)c1ccc(OC)cc1` (stereo unspecified) the inhibition was 3% (inactive).
For `O=C(O)CCCNS(=O)(=O)c1ccc(NCc2ccccc2)c(C(=O)O)c1`, the inhibition was 0% (inactive).
`COc1ccc(CCNC(=O)CCN2C(=O)C3CC=CCC3C2=O)cc1OC` (stereo unspecified) was tested, and the inhibition was 0% (inactive).
`CCOC(=O)C1CCN(c2nc3ccccc3nc2C(C#N)C(=O)OC(C)C)CC1` (stereo unspecified) was tested, and the inhibition was 0% (inactive).
`CC(CCc1ccco1)NC(=O)Cn1ncc2c1-c1ccccc1OC2` (stereo unspecified) was tested, and the inhibition was 5% (inactive).
In the case of `Clc1ccc(OCc2nc(-c3ccccn3)no2)c(Br)c1`, the inhibition is reported as 0% (inactive).
In the case of `CC(=O)NC(Cc1c[nH]c2ccccc12)C(=O)OCC(=O)Nc1cc(C)on1` (stereo unspecified), the inhibition is reported as 0% (inactive).
`CCc1c(C)nc(N)n2c(SCC(=O)N3CCCc4ccccc43)nnc12` was tested, and the inhibition was 2% (inactive).
`Cn1c(SCC(=O)Nc2ccc(F)cc2)nnc1-c1cccnc1` was tested, and the inhibition was 0% (inactive).
In the case of `COCc1nnc(NC(=O)c2ccc(S(=O)(=O)N(C)c3ccccc3)cc2)o1`, the inhibition is reported as 0% (inactive).
In the case of `COC(=O)c1ccc(CN(c2ccccc2OC)S(=O)(=O)c2cccs2)o1`, the inhibition is reported as 2% (inactive).
